According to PubChem BioAssay AID504406 (Broad Institute, 2011):
Hit rate of the full screen: of about 320,000 compounds, about 190 (0.059%) were called active. Cut-off read from the data, not from the text of the source: active = inhibition above about 10% (passing the limit was not always enough); inconclusive = no clear call, values can overlap the other calls. The sample as a whole holds a higher share of actives than the screen did.

These molecules were tested against UDP-galactopyranose mutase (Mycobacterium tuberculosis (strain ATCC 25618 / H37Rv)) (UniProt P9WIQ1) (assay: M. tuberculosis UGM enzyme inhibitors, primary screen, biochemical, fluorescence polarization, single point (AID 504406)). Settings: purified UGM, fluorescence polarization probe displacement; at 10 µM; active compounds read high.
Chain of UDP-galactopyranose mutase (Mycobacterium tuberculosis (strain ATCC 25618 / H37Rv)) (P9WIQ1 whole entry, looked up): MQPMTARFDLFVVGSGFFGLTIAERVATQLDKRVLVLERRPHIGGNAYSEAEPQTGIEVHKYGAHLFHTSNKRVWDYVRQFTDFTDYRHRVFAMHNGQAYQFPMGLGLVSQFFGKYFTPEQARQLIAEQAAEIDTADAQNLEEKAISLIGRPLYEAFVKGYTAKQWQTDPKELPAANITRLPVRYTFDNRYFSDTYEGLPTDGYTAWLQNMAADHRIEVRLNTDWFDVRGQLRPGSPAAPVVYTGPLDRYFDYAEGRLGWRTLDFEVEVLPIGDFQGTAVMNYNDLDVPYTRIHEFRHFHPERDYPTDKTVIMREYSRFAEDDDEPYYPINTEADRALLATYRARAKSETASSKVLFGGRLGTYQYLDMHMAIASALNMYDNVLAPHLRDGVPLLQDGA
With Cc1ccc(S(=O)(=O)NC2CCCCCC2)cc1C(N)=O the inhibition was 1.67% (inactive).
For Cc1cc(C(=O)OCC(=O)Nc2ccc(F)c(F)c2)c(C)o1, the inhibition was -0.0838% (inactive).
CCOC(=O)C1(Cc2cccc(OC)c2)CCCN(C(=O)CCSC)C1 (stereo unspecified) was tested, and the inhibition was 1.34% (inactive).
For Clc1ccc(-c2cc(COc3ccccc3)no2)cc1Cl, the inhibition was 2.39% (inactive).
For N#CC1=C(N)C(C#N)(C#N)[C@H](c2ccsc2)[C@H]2COCC=C12, the inhibition was 0.548% (inactive).
With CN1C(=O)CC(N2CCN(c3ccccn3)CC2)C1=O (stereo unspecified) the inhibition was -2.59% (inactive).
For COc1ccccc1NC(=O)N1CCCC1C(=O)NCc1cccs1 (stereo unspecified), the inhibition was 0.501% (inactive).
Cc1nn(C)cc1N1C(=O)c2cccc3c(N)ccc(c23)C1=O was tested, and the inhibition was 31.9% (active).
COc1ccc(/C=C/C(=O)OCC(=O)NC2CCCCCC2)cc1OC was tested, and the inhibition was 29.9% (active).
For CCOc1cc(C(=O)Nc2ccc(S(=O)(=O)Nc3cnc4ccccc4n3)cc2)cc(OCC)c1OCC, the inhibition was -1.61% (inactive).
CCN(CCCCOC(=O)c1ccc(OC)c(OC)c1)C(C)Cc1ccc(OC)cc1 (stereo unspecified) was tested, and the inhibition was 0.111% (inactive).
NS(=O)(=O)c1ccc(NC(=O)COC(=O)C2(c3ccc(F)cc3)CCCC2)cc1 was tested, and the inhibition was -2.39% (inactive).
For Cc1cccc(N(C)C(=O)CN2C(=O)COc3ccc(S(=O)(=O)N4CCCCCC4)cc32)c1, the inhibition was -1.26% (inactive).
In the case of COc1ccc2[nH]c(C)c(CCN(Cc3cccs3)C(=S)Nc3ccccc3OC)c2c1, the inhibition is reported as 12.8% (active).
For CN1CCN(Cc2nc3cc(NC(=O)COc4ccc([N+](=O)[O-])cc4)ccc3n2C)CC1, the inhibition was -1.12% (inactive).
With Cc1ccc(NC(=O)Cc2nnc(SCC(=O)Nc3nncs3)n2C)cc1 the inhibition was 1.58% (inactive).
In the case of Cc1cc(NC(=O)CCS(=O)(=O)c2ccc(F)cc2)no1, the inhibition is reported as 1.59% (inactive).
With COc1cc(NC(=O)C2=C(C)OCCS2)c(Cl)cc1C(=O)NCCN1CCN(C)CC1 the inhibition was -0.476% (inactive).
COc1ccc(-c2onc3ccc(C(C)=O)cc23)cc1 was tested, and the inhibition was 12.7% (active).
CC1CC(NC(=O)/C(C#N)=C/c2ccc[nH]2)CC(C)(C)C1 (stereo unspecified) was tested, and the inhibition was -0.655% (inactive).
With CC(C)(C)C1CCC(C(=O)NCC(c2cccs2)N2CCOCC2)CC1 (stereo unspecified) the inhibition was 0.328% (inactive).
For CCN(C(=O)CSc1cccc[n+]1[O-])c1ccccc1, the inhibition was 1.75% (inactive).
For CC(OC(=O)c1ccc2noc(-c3ccccc3)c2c1)C(N)=O (stereo unspecified), the inhibition was 1.01% (inactive).
In the case of CCCCCCCCc1c(O)nc(-n2[nH]c(C)c(CCO)c2=O)[nH]c1=O, the inhibition is reported as 2.37% (inactive).
For CC(Sc1nc2cc(Cl)ccc2s1)C(=O)Nc1ccc2c(c1)OCO2 (stereo unspecified), the inhibition was 1.22% (inactive).
In the case of COc1c(C(=O)N2CCCC2)ccc2ccccc12, the inhibition is reported as -0.901% (inactive).
CCc1ccc(C(=O)N2CCN(S(=O)(=O)c3sc(C(=O)O)c(C)c3C(=O)O)CC2)cc1 was tested, and the inhibition was 2.51% (inactive).
With Cc1ccc(N)cc1-n1c(C)ccc1C the inhibition was -4.8% (inactive).
For COC(=O)/C=C(\Oc1ccccc1)C1(O)CCCCC1, the inhibition was -0.0675% (inactive).
With CC(CNC(=O)Cn1cnc2c(OCc3ccccc3)ncnc21)c1ccccc1 (stereo unspecified) the inhibition was -1.84% (inactive).
In the case of COc1ccc(-c2nnc(SC(=O)N3c4ccccc4Sc4ccccc43)o2)cc1, the inhibition is reported as -0.412% (inactive).
COc1ccccc1NC(=O)C(C)OC(=O)c1ccc(-n2cnnn2)cc1 (stereo unspecified) was tested, and the inhibition was -1.34% (inactive).
For O=C(Nc1ccc([N+](=O)[O-])cc1)OCCc1ccccn1, the inhibition was -0.463% (inactive).
For NC1=NC(=O)C(Cc2cccc(Cl)c2)S1 (stereo unspecified), the inhibition was -2.61% (inactive).
For Cc1nc(NCc2ccccc2)c(C(N)=O)c2c1COC(C)(C)C2, the inhibition was -0.415% (inactive).
In the case of CCSC1(SCC)N=C(N)C2(C#N)C(c3ccccc3)NC(C)=CC12C#N (stereo unspecified), the inhibition is reported as 0.444% (inactive).
In the case of COc1ccc(CNC(=O)C(=O)NCC2OCCN2C(=O)c2ccc(OC)cc2)cc1 (stereo unspecified), the inhibition is reported as -1.77% (inactive).
With Oc1ccc(-c2onc3ccc(Cl)cc23)cc1 the inhibition was -1.19% (inactive).
COc1cccc2cc(/C(C)=N/NC(=O)c3ccco3)oc12 was tested, and the inhibition was 1.34% (inactive).
In the case of COC(=O)C1=C(C(=O)OC)[C@@H]2N(C)c3ccccc3[C@@]23C[C@@H](C(=O)OC)N(C(C)=O)C3=N1, the inhibition is reported as -0.842% (inactive).
With COc1cccc(NC(=S)N(CCc2c(C)[nH]c3ccccc23)Cc2ccco2)c1 the inhibition was 5.05% (inactive).
In the case of O=C(CC1Oc2ccccc2NC1=O)NCCCN1CCN(Cc2ccccc2)CC1 (stereo unspecified), the inhibition is reported as -0.871% (inactive).
COc1cc(S(=O)(=O)N(Cc2cccs2)C2CC2)ccc1-n1cnnn1 was tested, and the inhibition was -0.867% (inactive).
For Cn1c(=O)c2c(nc(OCc3cccnc3)n2Cc2ccccc2)n(C)c1=O, the inhibition was 7.96% (inactive).
For O=C(NCc1nnc(SCC(=O)N2CCCc3ccccc32)o1)c1ccccc1F, the inhibition was -0.239% (inactive).
For COc1ccc(N(C(=O)c2ccc(C)cc2)S(=O)(=O)c2cccs2)cc1, the inhibition was 0.9% (inactive).
CC(C)CCNc1nc(N2CCCC2)c2c(c1C#N)CCN(C)C2 was tested, and the inhibition was 3.98% (inactive).
In the case of CCc1ccc2c(c1)C1(NN=C(c3ccccc3)S1)C(=O)N2 (stereo unspecified), the inhibition is reported as 1.69% (inactive).
With COCCCNC(NC(=O)c1ccc(C)cc1)C(Cl)(Cl)Cl (stereo unspecified) the inhibition was -0.407% (inactive).
For CC(C)C[C@@H](COc1ccccc1)N1CCN(CC(C)C)CCC1=O, the inhibition was 1.36% (inactive).
CCOc1ccccc1-n1c(SCC(=O)N2CCCC2)nnc1-c1ccoc1C was tested, and the inhibition was 0.65% (inactive).
COc1ccnc(Oc2ccccc2)c1-c1ncn[nH]1 was tested, and the inhibition was 1.4% (inactive).
With O=C(NCC#CCSc1nnc(-c2cccc3ccccc23)o1)c1cccs1 the inhibition was 0.904% (inactive).
For O=C(CSc1nnnn1-c1ccc(O)cc1)N1N=C(c2ccc3ccccc3c2)CC1c1ccccc1 (stereo unspecified), the inhibition was -0.544% (inactive).
With C/C=C/c1ccc(OCC(O)CN2CCCCCCC2)c(OC)c1 (stereo unspecified) the inhibition was -2.18% (inactive).
For Cn1c(=O)[nH]c(=O)c2c1nc(NCCCn1ccnc1)n2Cc1cccc(Br)c1, the inhibition was 1.02% (inactive).
For COc1cccc(C2=CC(=O)C[C@H](c3ccc(OC)c(OC)c3)C2)c1, the inhibition was -3.83% (inactive).
With O=C(CN1C(=O)c2ccc([N+](=O)[O-])cc2C1=O)Nc1nnc(C2CC2)s1 the inhibition was 0.737% (inactive).
CCN1C(=NCc2ccc(OC)cc2)N[C@@H](CCc2ccccc2)[C@H](C(=O)NCc2ccc(OC)cc2)[C@H]1C was tested, and the inhibition was 0.311% (inactive).
For COc1ccccc1CNC(=O)c1ccc(N(C)S(=O)(=O)c2ccc(C)cc2)cc1, the inhibition was -1.48% (inactive).
In the case of O=C(Cc1cccs1)NCc1cccc(C(F)(F)F)c1, the inhibition is reported as 0.316% (inactive).
In the case of O=C1NC(=O)C(c2ccc(Cl)cc2)N1 (stereo unspecified), the inhibition is reported as 0.455% (inactive).
CCc1c(C)[nH]c(=S)c(C#N)c1C was tested, and the inhibition was 1.29% (inactive).
For COCCCNC(=O)c1ccc(CNS(=O)(=O)c2ccc(NC(C)=O)cc2)cc1, the inhibition was 0.487% (inactive).
For COc1cccc(NC(=O)Nc2nnc(N3CCCCC3C)s2)c1 (stereo unspecified), the inhibition was -1.07% (inactive).
For COc1cccc(-c2ccc3c(c2)S(=O)(=O)c2cccc(C(=O)O)c2C3=O)c1OC, the inhibition was -0.479% (inactive).
In the case of Cc1ccc(CCn2c3c(c4ccccc42)CN(C)CC3)cn1, the inhibition is reported as 0.129% (inactive).
Cc1cc(C)n(CCC(=O)N2CCN(S(=O)(=O)c3ccc(C)c(C)c3)CC2)n1 was tested, and the inhibition was -2.44% (inactive).
For O=C1CCC(C(=O)N2CCN(c3ccccc3Cl)CC2)CN1CC1CCCCC1 (stereo unspecified), the inhibition was 0.849% (inactive).
CC(C)(C)CN1CCNC(=O)C1CC(=O)NC1Cc2ccccc2C1 (stereo unspecified) was tested, and the inhibition was -0.537% (inactive).
COc1cccc(/C=N/NC(=O)C(=O)N2CCCC2)c1 was tested, and the inhibition was -1.54% (inactive).
O=[N+]([O-])c1cc(S(=O)(=O)Nc2cccc(Cl)c2)ccc1N=Nc1c(O)[nH]c2ccccc12 was tested, and the inhibition was 3.07% (inactive).
For COc1cc(CC(=O)N2CCC(n3nccc3NC(=O)C3CC3)CC2)cc(OC)c1OC, the inhibition was 0.38% (inactive).
O=C(CCCN1CCc2[nH]c3ccc(F)cc3c2C1)c1ccc(F)cc1 was tested, and the inhibition was -0.464% (inactive).
Cc1cccc(N(CC(=O)Nc2ccc(-c3nc4ccc(C)cc4s3)cc2)S(C)(=O)=O)c1 was tested, and the inhibition was -2.81% (inactive).
For O=C(NCCN1CCOCC1)c1cc(Sc2cccc(Cl)c2)nc2ccccc12, the inhibition was -0.717% (inactive).
With ONC(=Nc1ccccc1)c1ccccc1Cl the inhibition was 0.392% (inactive).
With CCN(Cc1ccncc1)C(=O)CCc1ccccc1 the inhibition was -1.33% (inactive).
With COCCCNC(=O)CC1C[C@H](C(=O)N2CCCCC2)[C@@]2(CCc3ccccc3)c3[nH]c4ccccc4c3CCN2C1=O (stereo partly specified) the inhibition was -1.3% (inactive).
Cc1cc(C(C)(C)C)cc(S(=O)(=O)Nc2ccc(C(=O)O)cc2)c1C was tested, and the inhibition was 20% (active).
CN1C(=O)c2cccc3c(N)ccc(c23)C1=O was tested, and the inhibition was 24.4% (active).
COCCNc1nc2nonc2nc1N(C)Cc1ccc(C)cc1 was tested, and the inhibition was 0.32% (inactive).
For CCOc1ccc(NC(=S)N2CCC(N(C)CC3CCCO3)CC2)cc1 (stereo unspecified), the inhibition was 1.59% (inactive).
S=C(NCCc1ccccc1)N1CCn2cccc2C1c1ccncc1 (stereo unspecified) was tested, and the inhibition was 0.92% (inactive).
COC(=O)c1ccc(NC(=O)CSc2nncn2-c2cccnc2)cc1 was tested, and the inhibition was -3.9% (inactive).
COc1ccc(N2CCN(C(=O)c3cccs3)CC2)cc1 was tested, and the inhibition was -0.405% (inactive).
For CC(=O)Nc1ccc(S(=O)(=O)NC(C)C(=O)OCCOc2ccc(F)cc2)cc1 (stereo unspecified), the inhibition was -1.41% (inactive).
With O=c1c2ccccc2cnn1Cc1n[nH]c(=S)n1-c1ccccc1F the inhibition was -0.397% (inactive).
CCN1CC=C2C(C#N)=C(N)C(C#N)(C#N)[C@H](c3ccoc3)[C@H]2C1 was tested, and the inhibition was 13.1% (active).
For Clc1ccc(-c2cc(C3CCNCC3)[nH]n2)c(Cl)c1, the inhibition was 1.34% (inactive).
With COc1ccc(N2CCN(S(=O)(=O)CCNC(=O)C34CC5CC(CC(C5)C3)C4)CC2)cc1 the inhibition was -0.995% (inactive).
